Several values for one entry are separate records, joined by “and”; a condition that tells them apart may be missing. Equal values may be shown once. Inconclusive results are not listed. A structure can be active in one record and inactive in another. Activity calls are given as the source filed them. Rule for the calls: active = hit-call score of the fitted dose curve at least 0.9, where 1 is the maximum; inconclusive = response in the unintended direction; inactive = score below 0.9.

Chain of Peroxisome proliferator-activated receptor gamma (Homo sapiens) (P37231 whole entry, looked up): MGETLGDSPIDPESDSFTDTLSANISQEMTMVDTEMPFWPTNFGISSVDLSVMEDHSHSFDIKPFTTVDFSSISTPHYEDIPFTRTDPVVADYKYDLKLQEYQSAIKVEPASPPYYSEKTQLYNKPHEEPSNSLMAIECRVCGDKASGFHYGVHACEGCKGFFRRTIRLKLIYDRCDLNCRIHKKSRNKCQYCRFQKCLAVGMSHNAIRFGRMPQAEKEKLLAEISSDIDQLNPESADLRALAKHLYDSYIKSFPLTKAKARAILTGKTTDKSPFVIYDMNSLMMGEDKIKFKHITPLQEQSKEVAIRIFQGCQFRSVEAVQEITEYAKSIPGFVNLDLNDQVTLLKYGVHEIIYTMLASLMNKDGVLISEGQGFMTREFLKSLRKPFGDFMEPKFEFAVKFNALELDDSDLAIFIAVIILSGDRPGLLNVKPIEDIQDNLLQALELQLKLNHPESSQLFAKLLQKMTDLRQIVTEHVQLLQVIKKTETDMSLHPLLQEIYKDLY

The assay concerns the target Peroxisome proliferator-activated receptor gamma (Homo sapiens) (UniProt P37231). The assay can be described thus: ATG_hPPARg_XSP2: Attagene TRANS-FACTORIAL Multi-Species (XSP2) HepG2 Assay for human Peroxisome Proliferator-activated Receptor gamma (PPARg) (AID 2283829).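 Note: actives raise reporter mRNA above DMSO so AC50 reflects PPARg activation.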 On the procedure:
ATG_XSP2_multi-species_TRANS is a cell-based, multiplexed assay created by modifying the existing Attagene TRANS-FACTORIAL system to include a panel of nuclear receptors from some or all the following species: human (Homo sapiens), mouse (Mus musculus), frog (Xenopus laevis), zebrafish (Danio rerio), chicken (Gallus gallus), and turtle (Chrysemys picta). The ECOTOX-FACTORIAL format uses HepG2, a human liver cell line, with measurements taken at 24 hours after chemical dosing in a 24-well plate. Xsp2 included 3 nM 6-alpha-fluorotestosterone and 1.5 nM norgestrel to stimulate the androgen receptor.ATG_hPPARg_XSP2 is one of 29 assay components measured or calculated from the ATG_XSP2_multi-species_TRANS assay. It is designed to make measurements of mRNA induction, a form of inducible reporter, as detected with fluorescence intensity signals by Reverse transcription polymerase chain reaction (RT-PCR) and Capillary electrophoresis technology.The assay endpoint ATG_hPPARg_XSP2 was analyzed in the positive analysis fitting direction relative to DMSO as the negative control and baseline of activity. Using a type of inducible reporter, measures of mRNA for gain-of-signal activity can be used to understand the reporter gene at the transcription factor-level as they relate to the gene PPARg. Furthermore, this assay endpoint can be referred to as a primary readout, because this assay has produced multiple assay endpoints where this one serves a reporter gene function. To generalize the intended target to other relatable targets, this assay endpoint is annotated to the nuclear receptor intended target family, where the subfamily is non-steroidal.
Human liver HepG2 cells are transiently transfected with multiple reporter transcription units (MRTUs) in 6-well plates using FuGene 6 reagent (Roche; 3 ml FuGene/1 mg DNA). The MRTU constructs are regulated by a cis-regulating element (promoter). […] A major difference between the CIS and TRANS system is that in CIS activities of endogenous TFs are measured, whereas the TRANS assay evaluates changes in activities of exogenous, chimeric NR-Gal4 proteins. […] At the end of 24 hour incubation, total RNA was isolated using TriZol reagent (Invitrogen). The isolated RNA is then reverse-transcribed using oligo(dT) primer and Mo-MLV reverse transcriptase (Invitrogen) with DNAse I (Ambion) treatment for 30 min. The one-tenth of the produced cDNA was amplified by PCR using Taq DNA polymerase (Invitrogen) and two reporter sequence-specific primers. The PCR products were fluorescently labeled by primer extension with 6-arboxyfluorescein (6-FAM) 5'-labeled reporter sequence-specific primer (2 min at 95 C, 20 s at 68 C and 10 min at 72 C) and these products were digested with 5U of HpaI (New England Biolabs) for 2h at 37 C. The fragments were purified using Qiaquick PCR columns (Qiagen), analyzed on an ABI 3130xL genetic analyzer (Applied Biosystems) with peak positions identified by using a set of X-rhodamine (ROX)-labeled MapMarker1000 molecular weight standards (BioVentures). The raw capillary electrophoresis data was processed using Attagraph software (Attagene).
Turning to `c1cc2ccc3cccc4ccc(c1)c2c34`, the call was inactive and the half-maximal activity concentration (AC50) was 140 µM (active).

Turning to `C[C@]12CCC(=O)C=C1CC[C@@H]1[C@@H]2CC[C@@]2(C)[C@H]1CC[C@]2(C)O`, the compound was called inactive. Same read-out and setting: under `CC(c1ccc(O)cc1)(c1ccc(O)cc1)c1ccc(O)cc1` stands “inactive”; under `ClC(Cl)=C(c1ccc(Cl)cc1)c1ccc(Cl)cc1`, “inactive”; under `CCC(=O)O[C@H]1CC[C@H]2[C@@H]3CCC4=CC(=O)CC[C@]4(C)[C@H]3CC[C@]12C`, “inactive”. For the compound `Cc1cc(-c2ccc(N)c(C)c2)ccc1N`, the AC50 is 16.2 µM (active) and 72.1 µM (active) and 100 µM (active).

With `CC(C)(c1ccccc1)c1ccc(O)cc1`, the outcome was inactive. For `CCOC(=O)C(O)(c1ccc(Cl)cc1)c1ccc(Cl)cc1`, the AC50 is 17.4 µM (active) and 31.3 µM (active). On to `Oc1ccc(C(c2ccc(O)cc2)(C(F)(F)F)C(F)(F)F)cc1`, for which the call was inactive. Regarding `C[C@]12CCC(=O)C=C1CC[C@@H]1[C@@H]2CC[C@]2(C)C(=O)CC[C@@H]12`, the call was inactive. Same read-out and setting: under `Clc1ccc(C(c2ccccc2Cl)C(Cl)(Cl)Cl)cc1` (configuration not stated) stands “inactive”.

The AC50 is the midpoint of the concentration-response curve, whichever way the signal moves.

Values taken from PubChem BioAssay (EPA / NIEHS).
